Results filed as inconclusive are left out. Calls of active or inactive are those of the source. Calls follow the shape of the dose curve; as a rule, active = well fitted curve in the direction sought with a large enough effect; inconclusive = small, poorly fitted or top-dose-only effect, or another doubt; inactive = no such curve, though single readings can be large; an effect the other way counts as inactive or inconclusive.
What was measured:
[1] = Confirmation and Secondary Assay for Modulators of Hemoglobin Beta Chain Splicing at IVS2 654 locus (AID 910);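 also: per-well total GFP intensity by laser scanning cytometry after 2-day treatment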
In short: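 HeLa cells stably carrying EGFP interrupted by mutant beta-globin IVS2-654 intron (CMV-driven) were treated with compound for 2 days at 37C; corrected splicing was scored as total peak GFP intensity per well (488 nm excitation, 500-520 nm emission).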

[2] = Confirmation and Secondary Assay for Modulators of Hemoglobin Beta Chain Splicing at IVS2 705 locus (AID 930);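 also: HeLa cells stably expressing the EGFP-705 splicing reporter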
In short: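 HeLa cells stably carrying EGFP interrupted by mutant beta-globin IVS2-705 intron (CMV-driven) were seeded at 500 cells/well, treated next day with compound for 2 days at 37C; corrected splicing restores EGFP, read as total peak GFP intensity per well.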

CP194 = assay: qHTS profiling for inhibitors of Plasmodium falciparum proliferation (AID 504749); also: nearly all actives have a fitted effect of over 60% in size; also: potency is read from the fitted curve at half-maximal effect; settings: P. falciparum in erythrocytes, SYBR Green DNA, 72 h; series mostly up to 28.7 µM
In short: (§1)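 Quantitative HTS: compounds pinned into medium, infected erythrocytes added (0.3% parasitemia, 2.5% hematocrit), 72 h culture at 37 C under 5% CO2. Saponin/Triton lysis with SYBR Green I, overnight RT, then fluorescence read.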

CP201 = assay: as above; settings: P. falciparum in erythrocytes, SYBR Green DNA, 72 h; series mostly up to 28.7 µM
In short: as §1

CP262 = assay: as above; settings: P. falciparum in erythrocytes, SYBR Green DNA, 72 h; series mostly up to 28.7 µM
In short: as §1

CP266 = assay: as above; settings: P. falciparum in erythrocytes, SYBR Green DNA, 72 h; series mostly up to 28.7 µM
In short: as §1

CP268 = assay: as above; settings: P. falciparum in erythrocytes, SYBR Green DNA, 72 h; series mostly up to 28.7 µM
In short: as §1

CP269 = assay: as above; settings: P. falciparum in erythrocytes, SYBR Green DNA, 72 h; series mostly up to 28.7 µM
In short: as §1

CP291 = assay: as above; settings: P. falciparum in erythrocytes, SYBR Green DNA, 72 h; series mostly up to 28.7 µM
In short: as §1

CP297 = assay: as above; settings: P. falciparum in erythrocytes, SYBR Green DNA, 72 h; series mostly up to 28.7 µM
In short: as §1

CP305 = assay: as above; settings: P. falciparum in erythrocytes, SYBR Green DNA, 72 h; series mostly up to 28.7 µM
In short: as §1

CP325 = assay: as above; settings: P. falciparum in erythrocytes, SYBR Green DNA, 72 h; series mostly up to 28.7 µM
In short: as §1

CP335 = assay: as above; settings: P. falciparum in erythrocytes, SYBR Green DNA, 72 h; series mostly up to 28.7 µM
In short: as §1

DIV17 = assay: as above; settings: P. falciparum in erythrocytes, SYBR Green DNA, 72 h; series mostly up to 28.7 µM
In short: as §1

FAB9 = assay: as above; settings: P. falciparum in erythrocytes, SYBR Green DNA, 72 h; series mostly up to 28.7 µM
In short: as §1

GB4 = assay: as above; settings: P. falciparum in erythrocytes, SYBR Green DNA, 72 h; series mostly up to 28.7 µM
In short: as §1

JCK = assay: as above; settings: P. falciparum in erythrocytes, SYBR Green DNA, 72 h; series mostly up to 28.7 µM
In short: as §1

P94_40 = assay: as above; settings: P. falciparum in erythrocytes, SYBR Green DNA, 72 h; series mostly up to 28.7 µM
In short: as §1

PAD = assay: as above; settings: P. falciparum in erythrocytes, SYBR Green DNA, 72 h; series mostly up to 28.7 µM
In short: as §1

TAB109 = assay: as above; settings: P. falciparum in erythrocytes, SYBR Green DNA, 72 h; series mostly up to 28.7 µM
In short: as §1

Measured: Potency

COc1ccccc1-c1ccc2ncnc(NCc3cccnc3)c2c1
inactive: [1] | [2]

CN(C)c1ccc(-c2nc(Nc3ccncc3)c3ccccc3n2)cc1
inactive: [1] | [2]

CC1(C)S[C@@H]2[C@H](NC(=O)Cc3ccccc3)C(=O)N2[C@@H]1C(=O)O
inactive: CP194 | CP201 | CP262 | CP266 | CP268 | CP269 | CP291 | CP297 | CP305 | CP325 | CP335 | DIV17 | FAB9 | GB4 | JCK | P94_40 | PAD | TAB109

Cc1onc(-c2c(F)cccc2Cl)c1C(=O)N[C@@H]1C(=O)N2[C@H]1SC(C)(C)[C@H]2C(=O)O
inactive: CP194 | CP201 | CP266 | CP268 | CP269 | CP291 | CP297 | CP305 | CP325 | DIV17 | FAB9 | GB4 | JCK | P94_40 | PAD | TAB109

CC(C)(C)c1ccc(CN2CCN([C@H](c3ccccc3)c3ccc(Cl)cc3)CC2)cc1
active: CP335 3.38 µM | GB4 15.1 µM | P94_40 7.94 µM

C[C@H](CCC(=O)O)[C@H]1CC[C@@H]2[C@H]3[C@@H](C[C@@H](O)[C@]21C)[C@]1(C)CC[C@H](O)C[C@@H]1C[C@@H]3O
inactive: CP194 | CP201 | CP262 | CP266 | CP268 | CP269 | CP291 | CP297 | CP305 | CP325 | CP335 | DIV17 | FAB9 | JCK | PAD | TAB109

Source: PubChem BioAssay (NCATS)
